# Source: PubChem
# A selection follows.
# aSyn UTR act – Activators via SNCA 5'UTR binding, MLPCN; alpha-synuclein 5'UTR reporter, activators screen; activity score, % (tested at 7.5 µM), hits read low; 7.1% of 300,000 active; AID 1814; in the data active means activity score below about -60%
# Hits are given with their value; i = inactive.
SMILES,aSyn UTR act
COc1cccc(OCC(=O)O/N=C(\N)c2ccncc2)c1,-90
O=C(c1ccc2nc(Cc3cccc(Cl)c3)oc2c1)N1CCOCC1,-98.6
O=C(N/N=C/c1ccccc1[N+](=O)[O-])c1ccc(CN2CCOCC2)cc1,-83
N/C(=N\OC(=O)c1cc(Cl)ccc1Cl)c1ccccn1,-122
COc1cccc(-c2noc(C3CCCN(C(=O)CC(C)(C)C)C3)n2)c1 (stereo not given),-127
O=C(Nc1cccc(F)c1)NC1CCCCC1,-156.3
Cc1cc(C)cc(NC(=O)Nc2ccc(N3CCCCC3)cc2)c1,-153.0
COc1ccc(C)cc1NC(=O)CNC(c1ccccc1)c1ccc(C)cc1 (stereo not given),i
O=C(/C=C/c1ccc(-c2cccc([N+](=O)[O-])c2)o1)N1CCOCC1,-110
O=C(O)c1ccc(COc2ccc(CO)cc2Cl)cc1,-92.4
O=C(Nc1cccnc1)c1cc2c(ccc3ccccc32)o1,-103.8
CN(C)c1ncnc2c1ncn2C1OC(CO)C(O)C1O (stereo not given),i
O=C(CNCc1ccc(Cl)cc1)Nc1ccc2c(c1)OCCO2,-98.9
COc1ccc(-n2ncc3c(N(C)C4CCCCC4)ncnc32)cc1,i
Cc1ccc(SCCC(=O)N2CCC(C)CC2)cc1,-92
CN1CCN(CC(=O)Nc2ccc(OCc3ccccc3)cc2)CC1,-89.8
Cc1ccc(C(=O)Nc2ccc(Br)c(C(F)(F)F)c2)cc1,-211.7
Cc1nc2ccc(NC(=O)c3cccs3)cc2s1,-132
COc1ccc(-c2cc(=O)c3ccccc3o2)cc1,-216.0
CC(=C/c1ccc(C(C)C)cc1)/C=N/NC(=O)c1ccncc1,-109.6
COC1=C(Nc2ccc(O)cc2)C(=O)c2ccccc2C1=O,-109.5
CN(C)c1ccc(/C=N/Nc2cccc(C(=O)O)c2)cc1,i
Cc1scc(C(=O)N/N=C/c2ccco2)c1C,-86.4
CCn1ncc(/C=C/C(=O)c2ccccc2)c1C,-70
O=C(Oc1oc(-c2ccco2)nc1C=Nc1ccc(Cl)cc1)c1ccco1,-170.2
SMILES,aSyn UTR act
CCOC(=O)c1ccc(NC(=O)C(=O)NCc2ccco2)cc1,-81.6
CCOc1ccc(NC(=O)c2ccc(NC(=O)COC(=O)Cc3ccc(OC)cc3)cc2)cc1,-93
COC(=O)C1CCN(C(=O)c2oc3c(Cl)cc(C)cc3c2C)CC1,-74.1
COc1ccc(Cl)cc1C(=O)O/N=C(\N)c1ccccn1,-159
COc1ccccc1NC(=O)COc1ccccc1C(=O)c1cnn(-c2ccccc2)c1,-135.7
COc1cc(/C=C/C(=O)NC(C)(C)C)ccc1OCc1ccccc1,i
c1ccc(OCc2nc3ccccc3s2)cc1,-122.9
O=C(Nc1ccc2ccccc2c1)c1ccc(NS(=O)(=O)c2ccc(Br)s2)cc1,-102.3
COc1ccc(-n2cc(-c3ccc(Br)cc3)[nH]c2=S)cc1,-137.6
CC(C)C(=O)Nc1ccc2oc(-c3cc(F)c(F)cc3Cl)nc2c1,-153.7
CC(=O)c1cccc(OCc2cc(C(=O)N(C)CCC3CCOCC3)no2)c1,-85.5
CCCCN(C)C(=O)c1cc2cc3cc(OC)ccc3nc2o1,-121
O=C(Nc1cccc([N+](=O)[O-])c1)C(=O)N1CCCCC1,-151
O=c1c2ccccc2c(C=Nc2cccc(O)c2)c(O)n1-c1ccc2c(c1)OCO2,-151
CN1CCN(c2ccc(NC(=O)COc3ccccc3Cl)cc2)CC1,-65
COc1ccc(NC(=O)Nc2ccc(F)cc2)cn1,-65
Nc1ccc(C(=O)OCc2nc3c(ccc4ccccc43)[nH]2)cc1,-116
COc1ccc2cc(C(=O)NCc3ccco3)c(=O)oc2c1,-93
O=S(=O)(c1ccc(N2CCCC2)cc1)C(F)(F)F,-149.4
CN(C)c1ccc(N=Nc2ccccc2C(=O)OCC(=O)NC2CCCC2)cc1,-112.3
CC(C)NC(=O)c1[nH]nc2c1CCc1ccccc1-2,-164.9
CN(C#N)c1nc(Cl)nc(Nc2cccc(Cl)c2)n1,-66.4
O=c1cc2[nH]c3ccccc3c(=O)n2nc1-c1ccccc1,-125
COc1ccc(-c2cn(-c3ccccc3)c(=S)[nH]2)cc1OC,-100.4
CCn1c(=O)c(C(=O)Nc2ccccc2C)c(O)c2ccccc21,-80.5
SMILES,aSyn UTR act
Cc1ccccc1N(CC(=O)NC1CCCC1)C(=O)c1csnn1,-146.0
O=C(COc1ccc2c(c1)OCO2)Nc1cccc(F)c1,-94.0
O=C(Nc1ccc(Cl)cc1)Nc1ccon1,-129.1
CC(=O)n1c2c(c3ccccc31)OC(N)=C(C#N)C2c1ccc(C(C)C)cc1 (stereo not given),-118.3
CCC(=O)N(c1ccc(C(=O)O)cc1)c1nc(-c2ccc(OC)cc2)c(C)s1,-185
O=C(N/N=C/c1ccc([N+](=O)[O-])o1)c1cc(-c2ccncc2)nc2ccccc12,-66.7
O=C(Nc1ccc2ncccc2c1)Nc1ccc2ncccc2c1,-179
CC(C)NC(=O)c1nc2ccccc2s1,-83.8
CN(Cc1nccn1C)C(=O)c1ccc2nc(Cc3ccccc3F)oc2c1,-126
CC(=O)Nc1nc(-c2ccc3c(c2)CC(C)N3C(=O)C2CC2)c(C)s1 (stereo not given),-295
Cc1ccc(-n2cnc3c(sc4nccc(N(C)C)c43)c2=O)cc1,-132
O=C(Cc1ccccc1)N/N=C/C=C/c1ccccc1[N+](=O)[O-],-83
Cc1ccc(NC(=S)c2nc3ccccc3[nH]2)c(C)c1,-115.7
Cc1ccc(C(=O)Nc2ccc([N+](=O)[O-])cn2)o1,-93
CCc1nnc(NC(=O)c2ncc(Cl)c(Cl)c2Cl)s1,-61.7
COc1ccc2nc(NC(=O)Cc3cccs3)sc2c1,-131.8
COc1ccc(C2CC(c3cccs3)=Nc3ccccc3S2)cc1 (stereo not given),-163
COC(=O)c1ccc(CC(=O)c2nc3ccccc3s2)cc1,-63.1
Oc1cccc(Nc2ncnc3c2oc2ccccc23)c1,-134.5
C/C(=N\NC(=O)c1ccc([N+](=O)[O-])cc1Cl)c1ccccc1,-148
Cc1ccc(-c2nn3cnnc3c3ccccc23)cc1C,i
Cc1nn(-c2nc3ccccc3[nH]2)c(=O)c2ccccc12,i
CC(=O)Nc1cc(C)nn1-c1nc2ccccc2s1,-177.6
O=C(Nc1cccnc1)Nc1ccccc1Cl,-71.8
CCc1c(C)nc(SCC(=O)c2cccs2)c(C#N)c1C,-269.3
SMILES,aSyn UTR act
CCOC(=O)/C(C#N)=C1/C=CN(c2ccccc2)C=N1,-79
CCn1c(=S)[nH]c2scc(-c3cccs3)c2c1=O,-72
CC(=O)Nc1cccc(C(=O)/C=C/c2ccc[nH]2)c1,-90
CC(/C=C/c1ccco1)=N\NC(=O)CNc1ccc2ccccc2c1,-70
COc1ccccc1-c1nnc(Sc2nc([N+](=O)[O-])nn2C)o1,-82.7
Cc1ccc(Cn2nnnc2CN2CCC(c3nc4ccc(Cl)cc4[nH]3)CC2)cc1,i
C(#Cc1ccccc1)Cn1nnc2ccccc21,-98
COc1ccc(OCCOC(=O)c2cccs2)cc1,-66
Cc1ccc(O)c(NC(=O)c2ccco2)c1,-66.2
COc1ccc(/C(C)=N/Nc2ccccc2Cl)c(O)c1,-102.4
CCOc1ccc(-c2n[nH]c(C(=O)NN)c2C)cc1,-72.8
CN1CCN(c2ccc(NC(=O)c3cc4ccccc4o3)cc2)CC1,-64
Oc1c(N=NC(=S)Nc2ccccc2F)c2ccccc2n1Cc1ccc(Cl)cc1,i
C/C(=N\NC(=O)CSCc1ccc(Cl)cc1)c1ccc(NC(=O)c2ccccc2)cc1,-137
COc1ccccc1NCC(=O)N/N=C(\C)c1cccs1,-91.7
O=C(NC(=S)Nc1ccc2[nH]ncc2c1)c1ccccc1,-115.0
Nc1nonc1-n1nnc(C(=O)N/N=C/c2ccc(OCc3ccccc3)cc2)c1COc1ccc(F)cc1,-96
